# According to the supplement of paper PMC7765376:
# Structures can show the parent of a compound that is named as a salt. In all, about 1,500 compounds were measured (“Excess HSA synergy score (sum over dose matrix of excess over highest single agent)”: median about 43, lowest 2% from about -900 on). The sample holds the lowest values, similar compounds and a random draw of the others, so the mix is not that of the screen.
# Test system: PEO-1
# Assay: Excess HSA synergy score (sum over dose matrix of excess over highest single agent) (score (summed % response)); higher = less synergy / more antagonism (negative = synergy)
# Details: 72 h, read-out: viability/apoptosis luminescence (CellTiter-Glo or Caspase3-Glo / not stated per table)
# [1] = matrix design: 6x6, 5-fold dilutions (primary screen)
# [2] = matrix design: 10x10, 9-step dilutions (confirmatory)
smiles,measurement,setting,value
CC(=O)NCC(=O)N1[C@@H]2CC[C@H]1c1ccc(Nc3ncc(C(F)(F)F)c(NC4CCC4)n3)cc12 + CC[C@H](NC(=O)[C@H](C)NC)C(=O)N1C[C@@H](O)C[C@H]1Cc1c(-c2[nH]c3cc(F)ccc3c2C[C@@H]2C[C@H](O)CN2C(=O)[C@H](CC)NC(=O)[C@H](C)NC)[nH]c2cc(F)ccc12 [Birinapant],Excess HSA synergy score,[1],-154
Nc1ccn([C@@H]2O[C@H](CO)[C@@H](O)[C@H]2O)c(=O)n1 [Cytidine] + CC[C@H](NC(=O)[C@H](C)NC)C(=O)N1C[C@@H](O)C[C@H]1Cc1c(-c2[nH]c3cc(F)ccc3c2C[C@@H]2C[C@H](O)CN2C(=O)[C@H](CC)NC(=O)[C@H](C)NC)[nH]c2cc(F)ccc12 [Birinapant],Excess HSA synergy score,[1],170
Nc1ccn([C@@H]2O[C@H](CO)[C@@H](O)[C@@H]2O)c(=O)n1 [Cytarabine] + CC[C@H](NC(=O)[C@H](C)NC)C(=O)N1C[C@@H](O)C[C@H]1Cc1c(-c2[nH]c3cc(F)ccc3c2C[C@@H]2C[C@H](O)CN2C(=O)[C@H](CC)NC(=O)[C@H](C)NC)[nH]c2cc(F)ccc12 [Birinapant],Excess HSA synergy score,[1],-388
same,Excess HSA synergy score,[2],-1320
Nc1ncn([C@@H]2O[C@H](CO)[C@@H](O)[C@H]2O)c(=O)n1 [5-Azacitidine] + CC[C@H](NC(=O)[C@H](C)NC)C(=O)N1C[C@@H](O)C[C@H]1Cc1c(-c2[nH]c3cc(F)ccc3c2C[C@@H]2C[C@H](O)CN2C(=O)[C@H](CC)NC(=O)[C@H](C)NC)[nH]c2cc(F)ccc12 [Birinapant],Excess HSA synergy score,[1],-38.5
Nc1ccn([C@@H]2CS[C@H](CO)O2)c(=O)n1 [Lamivudine] + CC[C@H](NC(=O)[C@H](C)NC)C(=O)N1C[C@@H](O)C[C@H]1Cc1c(-c2[nH]c3cc(F)ccc3c2C[C@@H]2C[C@H](O)CN2C(=O)[C@H](CC)NC(=O)[C@H](C)NC)[nH]c2cc(F)ccc12 [Birinapant],Excess HSA synergy score,[1],228
Nc1ccn([C@@H]2O[C@H](CO)[C@@H](O)C2(F)F)c(=O)n1 [Gemcitabine] + CC[C@H](NC(=O)[C@H](C)NC)C(=O)N1C[C@@H](O)C[C@H]1Cc1c(-c2[nH]c3cc(F)ccc3c2C[C@@H]2C[C@H](O)CN2C(=O)[C@H](CC)NC(=O)[C@H](C)NC)[nH]c2cc(F)ccc12 [Birinapant],Excess HSA synergy score,[1],-59.3
same,Excess HSA synergy score,[2],-1130
CCCCN1CCC(CNC(=O)c2c3n(c4ccccc24)CCCO3)CC1 [Piboserod hydrochloride] + CC[C@H](NC(=O)[C@H](C)NC)C(=O)N1C[C@@H](O)C[C@H]1Cc1c(-c2[nH]c3cc(F)ccc3c2C[C@@H]2C[C@H](O)CN2C(=O)[C@H](CC)NC(=O)[C@H](C)NC)[nH]c2cc(F)ccc12 [Birinapant],Excess HSA synergy score,[1],-0.918
Nc1ccn([C@@H]2CO[C@H](CO)O2)c(=O)n1 [Troxacitabine] + CC[C@H](NC(=O)[C@H](C)NC)C(=O)N1C[C@@H](O)C[C@H]1Cc1c(-c2[nH]c3cc(F)ccc3c2C[C@@H]2C[C@H](O)CN2C(=O)[C@H](CC)NC(=O)[C@H](C)NC)[nH]c2cc(F)ccc12 [Birinapant],Excess HSA synergy score,[1],152
